The source made the active and inactive calls.
Experiments:
[1] = small molecules captured by biotinylated probe aFSTL3 – biochemical, small-molecule microarray, fluorescence 635/667, stem cell growth factor project, primary screen (AID 1064); conditions: higher = more signal;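 note: measures binding of the biotinylated anti-FSTL3 antibody to printed compounds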
[2] = binders from COS7 lysate, DM2A8 probe, primary screen, torsin A project, cell lysate, small-molecule microarray, fluorescence 635/667 (AID 1065); conditions: higher = more signal, COS7 lysate expressing mutant human TOR1A
[3] = small molecules captured by biotinylated probe aFGF2 – biochemical, small-molecule microarray, fluorescence 635/667, stem cell growth factor project, primary screen (AID 1067); conditions: higher = more signal;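 note: measures binding of biotinylated aFGF2 protein to printed compounds on slides; z-score merges feature fluorescence and signal-to-noise across triplicate slides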
[4] = small molecules captured by biotinylated probe aFGF10 – biochemical, small-molecule microarray, fluorescence 635/667, stem cell growth factor project, primary screen (AID 1071); conditions: higher = more signal;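 note: score merges 667 nm spot intensity and signal to noise from triplicate slides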
[5] = molecular target: Neurogenic locus notch homolog protein 2 (Homo sapiens) (UniProt Q04721); test: small molecules binding Notch2 protein – biochemical, small-molecule microarray, 635 nm fluorescence, stem cell growth factors, primary screen (AID 1073); conditions: higher = more signal
Neurogenic locus notch homolog protein 2 (Homo sapiens), sequence (Q04721 whole entry, looked up, canonical isoform): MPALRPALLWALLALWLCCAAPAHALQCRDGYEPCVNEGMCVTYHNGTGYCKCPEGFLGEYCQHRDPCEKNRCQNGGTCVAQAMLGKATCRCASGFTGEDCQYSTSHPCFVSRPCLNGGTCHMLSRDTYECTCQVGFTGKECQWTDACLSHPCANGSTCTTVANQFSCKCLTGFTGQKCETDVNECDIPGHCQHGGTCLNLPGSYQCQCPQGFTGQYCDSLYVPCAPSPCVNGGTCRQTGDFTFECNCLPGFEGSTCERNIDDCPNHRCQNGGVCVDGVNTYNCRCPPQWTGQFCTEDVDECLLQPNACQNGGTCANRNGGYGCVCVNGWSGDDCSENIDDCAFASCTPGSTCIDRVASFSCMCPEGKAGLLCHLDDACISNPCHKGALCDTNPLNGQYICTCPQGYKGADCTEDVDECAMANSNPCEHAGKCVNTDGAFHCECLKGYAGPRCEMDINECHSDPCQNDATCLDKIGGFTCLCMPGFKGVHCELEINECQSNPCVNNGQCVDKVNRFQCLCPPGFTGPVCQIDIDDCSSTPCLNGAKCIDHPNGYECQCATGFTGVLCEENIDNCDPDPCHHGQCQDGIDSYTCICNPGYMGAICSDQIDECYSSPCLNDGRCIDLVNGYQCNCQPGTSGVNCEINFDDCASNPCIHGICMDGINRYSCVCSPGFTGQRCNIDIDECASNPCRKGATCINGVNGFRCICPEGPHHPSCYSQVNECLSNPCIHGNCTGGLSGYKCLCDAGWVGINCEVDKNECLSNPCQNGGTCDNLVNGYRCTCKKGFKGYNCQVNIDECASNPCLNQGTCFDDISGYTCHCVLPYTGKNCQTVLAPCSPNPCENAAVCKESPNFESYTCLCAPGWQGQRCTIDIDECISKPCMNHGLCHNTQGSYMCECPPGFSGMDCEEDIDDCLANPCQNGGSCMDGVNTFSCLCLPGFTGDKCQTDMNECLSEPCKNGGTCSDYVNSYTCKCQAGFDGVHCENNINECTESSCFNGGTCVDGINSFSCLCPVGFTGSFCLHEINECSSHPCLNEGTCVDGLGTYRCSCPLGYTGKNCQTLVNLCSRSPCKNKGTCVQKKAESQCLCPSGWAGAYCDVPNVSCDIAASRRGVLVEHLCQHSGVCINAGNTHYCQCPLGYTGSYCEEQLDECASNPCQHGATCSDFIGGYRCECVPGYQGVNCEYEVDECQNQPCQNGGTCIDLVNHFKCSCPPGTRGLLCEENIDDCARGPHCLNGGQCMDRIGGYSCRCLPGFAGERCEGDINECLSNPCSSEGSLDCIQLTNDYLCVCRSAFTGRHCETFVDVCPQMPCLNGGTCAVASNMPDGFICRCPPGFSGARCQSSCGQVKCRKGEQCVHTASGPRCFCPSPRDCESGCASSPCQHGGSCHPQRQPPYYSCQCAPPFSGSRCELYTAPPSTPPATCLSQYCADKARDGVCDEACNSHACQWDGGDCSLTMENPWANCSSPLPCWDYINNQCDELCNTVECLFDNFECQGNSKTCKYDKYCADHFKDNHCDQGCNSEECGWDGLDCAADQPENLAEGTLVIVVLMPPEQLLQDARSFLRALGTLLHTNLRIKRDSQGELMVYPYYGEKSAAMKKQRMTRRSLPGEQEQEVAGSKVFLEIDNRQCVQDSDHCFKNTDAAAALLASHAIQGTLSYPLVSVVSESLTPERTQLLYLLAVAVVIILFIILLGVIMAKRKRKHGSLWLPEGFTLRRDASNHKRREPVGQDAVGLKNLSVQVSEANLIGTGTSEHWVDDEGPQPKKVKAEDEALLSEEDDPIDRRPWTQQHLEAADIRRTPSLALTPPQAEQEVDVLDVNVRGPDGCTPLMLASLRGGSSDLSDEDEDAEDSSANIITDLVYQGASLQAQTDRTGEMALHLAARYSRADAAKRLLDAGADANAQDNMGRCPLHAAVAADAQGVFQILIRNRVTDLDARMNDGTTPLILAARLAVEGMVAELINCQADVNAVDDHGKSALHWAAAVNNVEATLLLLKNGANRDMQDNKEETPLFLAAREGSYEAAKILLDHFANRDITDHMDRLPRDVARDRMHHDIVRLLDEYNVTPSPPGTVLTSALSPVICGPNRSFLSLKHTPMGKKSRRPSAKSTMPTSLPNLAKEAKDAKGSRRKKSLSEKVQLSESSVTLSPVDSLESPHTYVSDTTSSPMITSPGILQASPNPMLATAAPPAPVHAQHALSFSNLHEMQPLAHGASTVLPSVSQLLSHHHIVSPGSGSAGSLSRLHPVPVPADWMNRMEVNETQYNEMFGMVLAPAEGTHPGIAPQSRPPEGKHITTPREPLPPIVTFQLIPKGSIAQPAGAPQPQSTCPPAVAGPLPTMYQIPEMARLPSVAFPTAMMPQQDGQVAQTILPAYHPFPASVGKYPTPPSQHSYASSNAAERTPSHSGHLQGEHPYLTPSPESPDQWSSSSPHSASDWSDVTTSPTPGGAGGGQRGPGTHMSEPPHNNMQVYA

[6] = molecular target: Pro-neuregulin-1, membrane-bound isoform (Homo sapiens) (UniProt Q02297); test: small molecules binding neuregulin-1 protein – biochemical, small-molecule microarray, fluorescence 635/667, psychiatric disease protein project, primary screen (AID 1075); conditions: NRG1 binding, 635 nm fluorescence, higher = more signal;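 note: score combines 667 nm spot fluorescence with signal to noise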
Pro-neuregulin-1, membrane-bound isoform (Homo sapiens), sequence (Q02297 whole entry, looked up, the tested form may be a part, canonical isoform): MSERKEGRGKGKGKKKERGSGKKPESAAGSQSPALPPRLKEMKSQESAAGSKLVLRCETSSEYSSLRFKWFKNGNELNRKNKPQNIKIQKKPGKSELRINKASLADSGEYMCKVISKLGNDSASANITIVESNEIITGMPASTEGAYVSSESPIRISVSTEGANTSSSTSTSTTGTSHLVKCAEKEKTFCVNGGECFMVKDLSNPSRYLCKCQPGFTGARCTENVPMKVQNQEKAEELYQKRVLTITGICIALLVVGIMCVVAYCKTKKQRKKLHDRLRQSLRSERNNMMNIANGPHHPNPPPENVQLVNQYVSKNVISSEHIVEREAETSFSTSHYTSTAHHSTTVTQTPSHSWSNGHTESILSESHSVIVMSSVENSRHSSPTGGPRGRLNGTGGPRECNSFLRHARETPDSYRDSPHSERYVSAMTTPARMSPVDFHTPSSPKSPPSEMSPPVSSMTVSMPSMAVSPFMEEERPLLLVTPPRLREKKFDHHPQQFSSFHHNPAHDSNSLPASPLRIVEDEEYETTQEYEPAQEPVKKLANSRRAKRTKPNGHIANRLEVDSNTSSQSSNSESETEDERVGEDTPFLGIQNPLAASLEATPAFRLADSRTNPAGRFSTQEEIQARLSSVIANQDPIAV

[7] = test system: Neuregulin-1 EGF-like domain; test: small molecules binding NRG1 EGF domain – biochemical, small-molecule microarray, 635 nm fluorescence, primary screen (AID 1081); conditions: higher = more signal;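 note: binding of the protein to compounds printed on small-molecule microarray slides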
[8] = FRG1 expression reporter modulators in myotubes – cell-based, C2C12 myotubes, firefly/Renilla luciferase, luminescence, FRG1 inhibition for FSHD, primary screen (AID 1084); conditions: FRG1 promoter luciferase, higher = more signal, called active from +8 up or from −8 down
[9] = small molecules captured by biotinylated probe aFST – biochemical, small-molecule microarray, fluorescence 635/667, stem cell growth factor project, primary screen (AID 1086); conditions: higher = more signal;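 note: score merges 667 nm fluorescence with signal-to-noise of each printed compound spot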
[10] = binders of probe aHhip on microarray, primary screen, stem cell growth factor project, biochemical, small-molecule microarray, fluorescence 635/667 (AID 1087); conditions: higher = more signal;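 note: score merges spot fluorescence at 667nm with spot signal to noise ratio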

SMILES | composite z-score [1] | composite z-score [2] | composite z-score [3] | composite z-score [4] | composite z-score [5] | composite z-score [6] | composite z-score [7] | z-score [8] | composite z-score [9] | composite z-score [10]
CC(C)=NO[C@@H](C)c1cn([C@H](CO)Cc2ccccc2)nn1 | -0.0953 | 0.463 | 0.153 | 0.423 | 0.579 | 0.763 | 0.442 | -0.88 (inactive) | 0.907 | 0.132
CC1(C)O[C@H]2O[C@H]([C@H](O)CON=C3[C@H]4CCn5c(=O)n(-c6ccccc6)c(=O)n5[C@H]4[C@H](O)[C@@H]4O[C@H]34)[C@H](O)[C@H]2O1 | -0.278 | 0.0391 | -0.154 | 0.157 | 0.0872 | 0.762 | -0.431 | -0.027 (inactive) | -0.081 | -0.0994
CCOC(=O)NN=C1C[C@@H](O)[C@@H](O)[C@@H]2[C@@H]3C(=O)N(c4ccc(F)cc4F)C(=O)[C@@H]3CC[C@H]12 | -0.496 | 0.364 | -0.0131 | 0.202 | 0.501 | -0.0227 | 0.158 | 0.816 (inactive) | 0.411 | -0.137
CCc1cc2c(nc1CC)CCN(CCC(C)=NO[C@@H]1O[C@H](COC(C)=O)[C@@H](OC(C)=O)[C@H](OC(C)=O)[C@H]1OC(C)=O)C2 | -0.191 | 0.905 | 0.0333 | 0.928 | 0.839 | 0.408 | 0.996 | 1.05 (inactive) | 0.365 | -0.0994
COc1cccc([C@H](O)Cn2cc(-c3ccc(CON=C(C)C)cc3)nn2)c1 | -0.131 | 0.173 | -0.0138 | 0.0967 | -0.193 | -0.486 | 0.0451 | -0.291 (inactive) | 0.0775 | -0.185
COc1ccc(-c2cnnc(CCCn3ccnc3-c3ccccc3)n2)cc1 | -0.368 | 1.45 | -0.121 | 0.763 | 0.426 | 0.278 | 0.585 | 0.64 (inactive) | 0.117 | -0.12
COC(=O)[C@H](C)NC(=O)CCC1CC(OC(=O)NCc2cccc3ccccc23)CC2(CCCC(COC(=O)NCCC(C)C)O2)O1 (stereo not given in full) | -0.478 | 0.151 | -0.167 | 0.0257 | 0.0502 | 0.543 | 1.02 | 1.5 (inactive) | 0.0638 | -0.264
COc1ccc(COC(=O)NN=C2C[C@@H](O)[C@@H](O)[C@@H]3[C@@H]4C(=O)N(C[C@@H]5CCCO5)C(=O)[C@@H]4CC[C@H]23)cc1 | 0.467 | 0.326 | -0.076 | -0.302 | -0.467 | -0.234 | -0.563 | -0.249 (inactive) | 0.162 | 0.0106
C[C@@H]1CC[C@H]2C(=O)O[C@@H](COc3ccc(C(C)(C)C)cc3)CN2[C@H]1c1ccc(Br)cc1 | -0.348 | 0.0745 | -0.103 | 0.085 | -0.0477 | 0.101 | -0.4 | 0.732 (inactive) | 0.153 | -0.16
CC(C)CON=C1[C@H]2CCn3c(=O)n(C)c(=O)n3[C@H]2[C@H](O)[C@@H]2O[C@H]12 | -0.553 | -0.0908 | -0.136 | 0.469 | 0.493 | 0.288 | 0.157 | -0.0014 (inactive) | -0.0694 | 0.0505
CCOC(=O)NN=C1C[C@@H](O)[C@@H](O)[C@@H]2[C@@H]3C(=O)N(C[C@@H]4CCCO4)C(=O)[C@@H]3CC[C@H]12 | -0.548 | -0.274 | -0.0217 | 0.217 | 0.701 | 0.203 | 0.34 | 0.577 (inactive) | -0.0482 | -0.143
CO[C@H]1COC(=O)[C@H](CCSC)NC(=O)CC=C[C@@H](C)[C@H](OC)COC(=O)[C@@H](OCc2ccccc2)C=C[C@@H]1C | -0.459 | 0.633 | -0.188 | 0.227 | 0.133 | -0.388 | 0.597 | 0.306 (inactive) | -0.276 | -0.134
COc1ccc(COC(=O)NN=C2C[C@@H](O)[C@@H](O)[C@@H]3[C@@H]4C(=O)N(C[C@@H]5CCCO5)C(=O)[C@@H]4CC[C@@H]23)cc1 | -0.227 | 0.359 | -0.156 | 0.878 | -0.0739 | 0.393 | 0.775 | -0.913 (inactive) | 0.0269 | -0.117
CCN1C(=O)[C@H]2[C@H]3[C@H](O)[C@H](O)CC(=NNC(=O)OCc4ccccc4)[C@H]3CC[C@H]2C1=O | 0.307 | 0.447 | 0.0572 | -0.0005 | -0.0049 | -0.117 | -0.696 | -0.209 (inactive) | 0.313 | -0.13
CO[C@@H]1[C@H](O)CO[C@H]1C=Cc1ccccc1 | -0.392 | -0.0641 | -0.0715 | 0.211 | 0.128 | 0.206 | 0.874 | -0.253 (inactive) | 0.228 | -0.283
CCOC(=O)CCN1C(=O)[C@H]2[C@H]3[C@H](O)[C@H](O)CC(=NO[C@@H]4O[C@H](CO)[C@@H](O)[C@H](O)[C@H]4O)[C@H]3CC[C@H]2C1=O | -0.379 | 0.508 | 0.0395 | 0.232 | 0.44 | 0.0332 | 0.569 | 0.261 (inactive) | 0.857 | -0.195

SMILES | composite z-score [1] | composite z-score [2] | composite z-score [3] | composite z-score [4] | composite z-score [5] | composite z-score [6] | composite z-score [7] | z-score [8] | composite z-score [9] | composite z-score [10]
O=C1CCCC=C1C(O)COCc1ccccc1 (stereo not given) | -0.356 | 0.217 | -0.214 | 0.225 | -0.263 | -0.179 | 0.332 | 0.91 (inactive) | -0.302 | -0.194
COc1ccc(O[C@H]2C=C[C@@H](c3ccccc3)O[C@@H]2CON=C2c3cc(OC)ccc3O[C@H](c3cccc(OC)c3)[C@H]2O)cc1 | -0.661 | 0.354 | -0.201 | -0.054 | 1.38 | -0.139 | 0.463 | 1.82 (inactive) | 0.34 | -0.226
CCN(CC)CC(O)CN1CCCCc2nc(C)c(C)cc21 (stereo not given) | -0.482 | 1.04 | -0.14 | 0.456 | 0.635 | -0.164 | 1.07 | -1.2 (inactive) | 0.101 | -0.112
CCN1C(=O)[C@H]2[C@H]3[C@H](O)[C@H](O)CC(=NO[C@@H]4O[C@H](CO)[C@@H](O)[C@H](O)[C@H]4O)[C@H]3CC[C@H]2C1=O | -0.396 | 1.06 | -0.138 | 0.235 | 1 | 0.259 | 0.108 | -1.07 (inactive) | 0.293 | 0.0274
COC(=O)CC=C[C@@H](C)[C@@H](C=NOC(C)CN1CCCCc2nc(C)c(C)cc21)NS(=O)(=O)c1ccc(C)cc1 (stereo not given in full) | 0.061 | 0.751 | -0.0422 | 0.471 | 0.318 | -0.279 | -0.776 | 0.511 (inactive) | 0.38 | 0.0735
CC(C)(C)N1C(=O)[C@H]2[C@H]3[C@H](O)[C@H](O)CC(=NOC[C@@H](O)COCc4ccco4)[C@H]3CC[C@H]2C1=O | 0.784 | 0.733 | -0.0423 | 0.227 | 0.0009 | 0.107 | 0.173 | -0.241 (inactive) | 0.616 | -0.0003
CO[C@@H](C(C)C)[C@@H](C)C1OC(=O)CC1O (stereo not given in full) | -0.156 | -0.126 | -0.15 | 0.0406 | -0.402 | -0.361 | 0.625 | 0.35 (inactive) | -0.192 | -0.0193
CCOC(=O)[C@H](CC(C)C)NC(=O)CCC1CC(OC(=O)NCCc2ccc(F)cc2)CC2(CCCC(COC(=O)NCc3cccc(C(F)(F)F)c3)O2)O1 (stereo not given in full) | -0.17 | 0.13 | -0.0924 | 0.983 | 1.14 | 0.806 | 1.16 | -0.0179 (inactive) | -0.0518 | -0.0102
C#CCCCON=C1[C@H]2CCn3c(=O)n(Cc4cc5c(cc4Cl)OCO5)c(=O)n3[C@H]2[C@H](O)[C@@H]2O[C@H]12 | -0.652 | 0.203 | -0.108 | 0.365 | 0.63 | 0.113 | 0.107 | -0.12 (inactive) | 0.241 | -0.0645
CC(C)=CCCC(C)=CCON=C1C[C@@H](O)[C@@H](O)[C@@H]2[C@@H]3C(=O)N(Cc4ccc5c(c4)OCO5)C(=O)[C@@H]3CC[C@H]12 | -0.386 | -0.203 | -0.0687 | 0.584 | 1.18 | 0.78 | 0.615 | 0.34 (inactive) | 0.416 | -0.272
CCOC(=O)[C@H](Cc1ccccc1)NC(=O)CCC1CC(OC(=O)NCc2ccc3c(c2)OCO3)CC2(CCCC(COC(=O)NCCOc3ccccc3)O2)O1 (stereo not given in full) | -0.288 | 0.474 | -0.051 | 0.378 | 0.896 | 0.833 | 1.08 | 1.17 (inactive) | 0.672 | -0.0994
CO[C@@H]1C=CCC(=O)N[C@@H](C)C(=O)OC[C@@H](OC)[C@H](C)C=CCC(=O)OC[C@H]1C | -0.596 | 2.23 | -0.116 | -0.631 | -0.88 | -0.503 | 0.233 | -0.163 (inactive) | -0.045 | 0.0373
CCOC(=O)[C@H](Cc1ccccc1)NC(=O)CCC1CC(OC(=O)NCCc2ccc(F)cc2)CC2(CCCC(COC(=O)NCc3cccc(C(F)(F)F)c3)O2)O1 (stereo not given in full) | -0.334 | 0.0606 | 0.0102 | 0.758 | 1.49 | 1.28 | 1.05 | -0.342 (inactive) | 0.332 | -0.121
O=C(NCCC[N+]1=CC=NC1c1ccccc1)N1CCCc2nc(-c3ccc(Br)cc3)ccc21 (stereo not given) | -0.265 | -0.14 | -0.107 | 0.345 | 0.576 | 1.21 | 0.97 | 0.88 (inactive) | 0.944 | 0.0373
C=CC[C@@H]1C=C[C@H](ON=C2C[C@@H](O)[C@@H](O)[C@@H]3[C@@H]4C(=O)N(CC)C(=O)[C@@H]4CC[C@@H]23)[C@@H](CO)O1 | -0.416 | 1.86 | -0.0793 | 0.228 | -0.395 | -0.417 | -0.33 | 1.15 (inactive) | 0.245 | -0.0994

Source: PubChem BioAssay
